# Test results: the supplement of paper PMC8728848
# About 410 targets per protein were measured; listed, in parts, are those with the strongest signals and a random draw of the rest.
# What was measured:
# Experiment in all cases: glycan array binding signal (z-score within array); higher = stronger binding
# Conditions in all cases: glycan notation: IUPAC condensed, linker removed
# [1] = molecular target: Fuc(a1-2)Gal(b1-3)[Fuc(a1-4)]GlcNAc
# In short: (§1)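 Columns mapping to the same glycan were averaged after glycan names were converted to IUPAC-condensed notation. The data come from 3228 arrays in the Consortium for Functional Glycomics database, limited to those with an available protein sequence. Binding is reported as a within-array Z-score averaged across arrays of one protein sequence and across linkers.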
# [2] = molecular target: Fuc(a1-2)Gal(b1-3)[Fuc(a1-4)]GlcNAc(b1-2)Man(a1-3)[Fuc(a1-2)Gal(b1-3)[Fuc(a1-4)]GlcNAc(b1-2)Man(a1-6)]Man(b1-4)GlcNAc(b1-4)GlcNAc
# In short: as §1
# [3] = molecular target: Fuc(a1-2)Gal(b1-3)[Fuc(a1-4)]GlcNAc(b1-3)[Fuc(a1-3)[Gal(b1-4)]GlcNAc(b1-6)]Gal(b1-4)Glc
# In short: as §1
# [4] = molecular target: Fuc(a1-2)Gal6S(b1-4)Glc
# In short: as §1
# [5] = molecular target: Fuc(a1-2)[Gal(a1-3)]Gal(b1-3)GlcNAc
# In short: as §1
# [6] = molecular target: Fuc(a1-2)[GalNAc(a1-3)]Gal(b1-3)GalNAc(a1-3)[Fuc(a1-2)]Gal(b1-4)GlcNAc
# In short: as §1
# [7] = molecular target: Fuc(a1-2)[GalNAc(a1-3)]Gal(b1-3)GlcNAc(b1-3)GalNAc
# In short: as §1
# [8] = molecular target: Fuc(a1-2)[GalNAc(a1-3)]Gal(b1-3)GlcNAc(b1-6)GalNAc
# In short: as §1
# [9] = molecular target: Fuc(a1-2)[GalNAc(a1-3)]Gal(b1-4)GlcNAc(b1-2)Man(a1-3)[Fuc(a1-2)[GalNAc(a1-3)]Gal(b1-4)GlcNAc(b1-2)Man(a1-6)]Man(b1-4)GlcNAc(b1-4)GlcNAc
# In short: as §1
# [10] = molecular target: Fuc(a1-3)[Gal(b1-4)]GlcNAc
# In short: as §1
# [11] = molecular target: Fuc(a1-3)[Gal(b1-4)]GlcNAc(b1-3)Gal(b1-4)[Fuc(a1-3)]GlcNAc(b1-3)Gal(b1-4)[Fuc(a1-3)]GlcNAc
# In short: as §1
# [12] = molecular target: Fuc(a1-3)[Gal(b1-4)]GlcNAc(b1-4)Gal(b1-4)[Fuc(a1-3)]GlcNAc(b1-4)Gal(b1-4)[Fuc(a1-3)]GlcNAc
# In short: as §1
# [13] = molecular target: Fuc(a1-3)[Gal3S(b1-4)]Glc
# In short: as §1
# [14] = molecular target: Gal(a1-3)Gal(b1-4)GlcNAc(b1-6)GalNAc
# In short: as §1
# [15] = molecular target: Gal(a1-3)Gal(b1-4)[Fuc(a1-3)]GlcNAc
# In short: as §1
# [16] = molecular target: Gal(a1-4)Gal(b1-3)GlcNAc(b1-2)Man(a1-3)[Gal(a1-4)Gal(b1-3)GlcNAc(b1-2)Man(a1-6)]Man(b1-4)GlcNAc(b1-4)GlcNAc
# In short: as §1
# [17] = molecular target: Gal(b1-3)GalNAc(b1-4)[Neu5Ac(a2-3)]Gal(b1-4)Glc
# In short: as §1
# [18] = molecular target: Gal(b1-3)[Neu5Ac(a2-6)]GlcNAc(b1-6)Gal(b1-4)Glc
# In short: as §1
# [19] = molecular target: Gal(b1-4)GlcNAc(b1-2)Man(a1-3)[Gal(b1-4)GlcNAc(b1-2)Man(a1-6)][Gal(b1-4)GlcNAc(b1-4)]Man(b1-4)GlcNAc(b1-4)[Fuc(a1-6)]GlcNAc
# In short: as §1
# [20] = molecular target: Gal(b1-4)GlcNAc(b1-2)Man(a1-3)[Man(a1-6)]Man(b1-4)GlcNAc(b1-4)GlcNAc
# In short: as §1
# [21] = molecular target: Gal(b1-4)GlcNAc(b1-2)Man(a1-6)[GlcNAc(b1-2)Man(a1-3)]Man(b1-4)GlcNAc(b1-4)GlcNAc
# In short: as §1
# [22] = molecular target: Gal(b1-4)GlcNAc(b1-2)[Gal(b1-4)GlcNAc(b1-4)]Man(a1-3)[Gal(b1-4)GlcNAc(b1-2)[Gal(b1-4)GlcNAc(b1-6)]Man(a1-6)]Man(b1-4)GlcNAc(b1-4)GlcNAc
# In short: as §1
# [23] = molecular target: Gal(b1-4)GlcNAc(b1-3)Gal(b1-4)GlcNAc
# In short: as §1
# [24] = molecular target: Gal(b1-4)GlcNAc6P
# In short: as §1
# [25] = molecular target: Gal3S(b1-3)GlcNAc
# In short: as §1
# [26] = molecular target: Gal3S(b1-4)[Fuc(a1-3)]Glc6S
# In short: as §1
# [27] = molecular target: Gal3S6S(b1-4)GlcNAc6S
# In short: as §1
binder,measurement,setting,value
"Siglec-F (Mus musculus), Q920G3 (protein) MRWAWLLPLLWAGCLATDGYSLSVTGSVTVQEGLCVFVACQVQYPNSKGPVFGYWFREGANIFSGSPVATNDPQRSVLKEAQGRFYLMGKENSHNCSLDIRDAQKIDTGTYFFRLDGSVKYSFQKSMLSVLVIALTEVPNIQVTSTLVSGNSTKLLCSVPWACEQGTPPIFSWMSSALTSLGHRTTLSSELNLTPRPQDNGTNLTCQVNLPGTGVTVERTQQLSVIYAPQKMTIRVSWGDDTGTKVLQSGASLQIQEGESLSLVCMADSNPPAVLSWERPTQKPFQLSTPAELQLPRAELEDQGKYICQAQNSQGAQTASVSLSIRSLLQLLGPSCSFEGQGLHCSCSSRAWPAPSLRWRLGEGVLEGNSSNGSFTVKSSSAGQWANSSLILSMEFSSNHRLSCEAWSDNRVQRATILLVSGPKVSQAGKSETSRGTVLGAIWGAGLMALLAVCLCLIFFTVKVLRKKSALKVAATKGNHLAKNPASTINSASITSSNIALGYPIQGHLNEPGSQTQKEQPPLATVPDTQKDEPELHYASLSFQGPMPPKPQNTEAMKSVYTEIKIHKC",glycan array binding signal (z-score),[1],-0.132
same,glycan array binding signal (z-score),[2],-0.079
same,glycan array binding signal (z-score),[3],-0.122
same,glycan array binding signal (z-score),[4],-0.123
same,glycan array binding signal (z-score),[5],-0.115
same,glycan array binding signal (z-score),[6],-0.104
same,glycan array binding signal (z-score),[7],-0.094
same,glycan array binding signal (z-score),[8],-0.114
same,glycan array binding signal (z-score),[9],-0.049
same,glycan array binding signal (z-score),[10],-0.117
same,glycan array binding signal (z-score),[11],-0.115
same,glycan array binding signal (z-score),[12],-0.121
same,glycan array binding signal (z-score),[13],-0.146
same,glycan array binding signal (z-score),[14],-0.146
same,glycan array binding signal (z-score),[15],-0.123
same,glycan array binding signal (z-score),[16],0.083
same,glycan array binding signal (z-score),[17],-0.109
same,glycan array binding signal (z-score),[18],-0.091
same,glycan array binding signal (z-score),[19],-0.095
same,glycan array binding signal (z-score),[20],0.022
same,glycan array binding signal (z-score),[21],-0.13
same,glycan array binding signal (z-score),[22],-0.127
same,glycan array binding signal (z-score),[23],-0.096
same,glycan array binding signal (z-score),[24],-0.111
same,glycan array binding signal (z-score),[25],-0.108
same,glycan array binding signal (z-score),[26],0.156
same,glycan array binding signal (z-score),[27],-0.104
